Rows were chosen to be rich in hits. Some 3.5% of all compounds tested hit in one or more screens of this group.
TEAD-YAP block: TEAD-YAP interaction inhibition, primary screen, TEAD-YAP interaction inhibitor project, luminescence, HEK-TIYL cells; AID 1259422, 2018; TEAD-Gal4/YAP UAS-luciferase luminescence; actives 1.4% (n = 640,000); inhibition, % at 9.12 µM; in the data active = inhibition above about 32%;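 also: 0% = median of test compound wells and 100% = reference inhibitor wells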
GPR151 ag: activators of human GPR151, primary screen, cell-based, PathHunter beta-arrestin, luminescence. G-protein coupled receptor 151 (Homo sapiens), Q8TDV0. PathHunter beta-arrestin GPR151 cells. activation, % at 11.2 µM. actives 1% (n = 650,000). AID 1508602, 2020; in the data active = activation above about 4.9%;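 also: 0% = median of compound wells and 100% = cells with positive control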
MITF inh: MITF inhibitors, primary screen, biochemical, AlphaScreen, human. Microphthalmia-associated transcription factor (Homo sapiens), O75030. AlphaScreen MITF homodimerization, bead proximity signal. inhibition, % at 2.6 µM. actives 0.91% (n = 650,000); in the data active = inhibition above about 50%;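 also: 0% = vehicle wells with protein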
Target sequence (O75030 whole entry, looked up): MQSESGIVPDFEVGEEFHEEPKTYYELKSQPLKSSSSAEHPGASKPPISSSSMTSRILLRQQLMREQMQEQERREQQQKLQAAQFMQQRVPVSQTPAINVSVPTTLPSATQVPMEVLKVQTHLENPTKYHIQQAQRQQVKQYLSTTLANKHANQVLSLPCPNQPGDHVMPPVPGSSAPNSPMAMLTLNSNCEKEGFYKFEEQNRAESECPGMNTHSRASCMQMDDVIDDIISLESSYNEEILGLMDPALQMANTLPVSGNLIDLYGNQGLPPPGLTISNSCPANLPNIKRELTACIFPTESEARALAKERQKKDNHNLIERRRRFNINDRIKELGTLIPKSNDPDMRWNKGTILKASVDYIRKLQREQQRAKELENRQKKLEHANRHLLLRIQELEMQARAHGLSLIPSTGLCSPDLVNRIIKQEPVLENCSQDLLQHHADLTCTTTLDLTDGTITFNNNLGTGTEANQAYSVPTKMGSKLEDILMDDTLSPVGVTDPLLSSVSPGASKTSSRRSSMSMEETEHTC
FBW7 act: FBW7 E3 ligase activators, primary screen, biochemical, AlphaScreen, human; AlphaScreen FBW7–phospho-cyclin E peptide binding, activator screen; normalized activity (activation), % at 26.1 µM; actives 0.13% (n = 650,000); AID 1259310, 2017; in the data active = normalized activity above about 1.9%;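 also: purified mutant Fbw7 with reduced substrate affinity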
MITF inh conf: MITF inhibitors, retest of hits, confirmation, biochemical, AlphaScreen, triplicate | inhibition, % at 2.6 µM | actives 16% (n = 4,700) | AlphaScreen MITF homodimerization, biotin/His-MITF beads | shares compounds with MITF inh | AID 1259372, 2018;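 active = inhibition above a cutoff derived from the DMSO control wells, cut at about 28% in these data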;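 also: 0% = MITF dimer wells with DMSO only; inhibitors lower the bead chemiluminescence by keeping MITF from dimerizing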
AlphaScreen DR: AlphaScreen optical interference compounds, dose response, counter-screen, biochemical, HTS; AID 1259373, 2018; actives 6% (n = 480); IC50, µM; AlphaScreen optical interference counterscreen, cell-free; shares compounds with MITF inh; call rule not given here
AS interf ctr: AlphaScreen optical interference compounds, counter-screen for MITF inhibitor project, biochemical, triplicate; shares compounds with MITF inh; LysRS AlphaScreen counterscreen, signal interference; inhibition, % at 2.6 µM; actives 7.6% (n = 4,700);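 active = inhibition above a cutoff derived from the DMSO control wells, cut at about 30% in these data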
Active calls of the source: *; . = no result given.

SMILES	TEAD-YAP block	GPR151 ag	MITF inh	FBW7 act	MITF inh conf	AS interf ctr	others
O=c1[nH]c2ccccc2n1CN1CCc2ccccc2C1	-1	1	51*	0	11	13
CCOC(=O)C1=C(C)NC2=C(C(=O)C(C(=O)OC)C(C)C2)C1c1ccc(C)cc1 (centres undefined)	-1	-2	10	1	.	.
Cc1cc(NC2CC2)nc(NC2CCC(O)CC2)n1 (centres undefined)	10	2	0	0	.	.
Cc1ccc2c3c(ccc2n1)NC1=C(C(=O)CCC1)C3c1ccccn1 (centres undefined)	-19	0	63*	0	-3	5
Oc1ccc(CNc2ccccc2Cl)c2cccnc12	16	0	68*	-2	51*	92*
O=C(CN1CCCC1)NC(c1ccccc1)c1ccccc1	-1	-1	59*	0	8	13
Cc1cnc(Nc2nc3ccccc3n2C)nc1Nc1ccccc1	-17	-1	73*	0	-6	14
CN(C)C(CNCC(=O)N1CCc2ccccc21)c1ccco1 (centres undefined)	-10	-1	62*	0	2	10
O=C(Nc1nncs1)c1ncoc1-c1cccs1	8	-1	-16	0	.	.
O=C(c1cccc(F)c1F)N1CCCCC1	-3	1	-9	0	.	.
COC(=O)c1sc(NC(=O)CN2CCCCC2C)c(C(=O)OC)c1C (centres undefined)	3	3	59*	0	1	0
NC(=S)N/N=C/c1c2ccccc2cc2ccccc12	13	-1	4	1	.	.
O=C(CCCn1nnc2ccccc2c1=O)NC1CCCC1	-4	2	-1	0	.	.
O=C(Nc1ccc(F)cc1)N1CC=C(c2c[nH]c3ccccc23)CC1	-3	1	-7	0	.	.
CCCCS(=O)(=O)C1CCCCC1OC(=O)CCN1CCCCC1 (centres undefined)	9	-2	51*	0	15	0
CN(C)CCCNc1ncnc2sc3c(c12)CCCC3	-7	2	-22	0	.	.
COc1ccc(CN2C(=O)C3C(C(=O)Nc4cccc(C)c4)C4C=CC3(O4)C2C(=O)NC2CCCCC2C)cc1 (centres undefined)	1	-2	-5	0	.	.
Cc1ccc(N2C(=O)C3ON(c4ccccc4)C(c4ccc([N+](=O)[O-])cc4)C3C2=O)cc1 (centres undefined)	-1	1	61*	0	5	-4
O=[N+]([O-])c1cccc(CN2CCC(N3CCCCCC3)CC2)c1	1	3	67*	1	2	6
COc1cccc(C(=O)COC(=O)CCC(=O)Nc2ccc([N+](=O)[O-])cc2)c1	0	1	0	0	.	.
Cc1cc(NC(=O)COC(=O)c2ccc(NC(N)=O)cc2)ccc1Br	-5	-1	52*	0	-5	1
Clc1cccc(CN2CCN(C3CCCCC3)CC2)c1	-6	-1	74*	0	-4	-5
COc1ccc2c(c1)CC(C(=O)Nc1ccc(-c3cn[nH]c3)cc1C(=O)N(C)OC)CO2 (centres undefined)	-8	-3	51*	0	51*	13	AlphaScreen DR=>6.5
CN1CCN(C(=S)Nc2cccc(Cl)c2)CC1	6	2	14	0	.	.
COCCNc1ncnc2ccccc12	16	1	0	0	.	.
SMILES	TEAD-YAP block	GPR151 ag	MITF inh	FBW7 act	MITF inh conf	AS interf ctr	others
O=C(Nc1ccc(F)cc1)c1cc(-c2ccccc2)nc2ccccc12	0	0	-19	0	.	.
O=C(c1cccc2ccccc12)N1CCN(Cc2cccc([N+](=O)[O-])c2)CC1	6	0	76*	0	14	18
Cc1c(Cl)cccc1N(CC(=O)Nc1ccccc1Cl)S(C)(=O)=O	5	0	-11	0	.	.
COc1ccc(Br)cc1CN1CCCC(C(=O)N2CCCCC2)C1 (centres undefined)	6	0	84*	0	9	19
NC(=O)n1c(CCC(=O)O)nc2sc3c(c2c1=O)CCC3	-10	0	78*	0	73*	-7	AlphaScreen DR=>6.8
CN(C)CCCOc1cccc(Oc2ccccc2)c1	1	1	62*	0	1	12
NC(=O)CSc1nnc(Cc2ccccc2)o1	2	-1	8	1	.	.
O=C1/C(=C/c2ccccc2)SC(=S)N1CCS(=O)(=O)O	-4	-2	-13	0	.	.
CCOC(=O)CCNC(C)C1COc2ccccc2O1 (centres undefined)	4	1	51*	0	11	13
C/C(=C\C(=O)c1cccnc1)Nc1ccc(Cl)cc1Cl	1	2	13	0	.	.
CSc1nnc(NC(=O)c2c(Cl)cccc2Cl)s1	3	1	-1	0	.	.
CC(=O)c1c(C)nc2sccn12	4	2	12	1	.	.
O=C(NC1CCCCC1)N1CCN2C(=O)[C@@H]3CCCN3C(=O)[C@H]2C1	8	1	82*	0	71*	-12	AlphaScreen DR=>6.5
O=C(CN1CCN(Cc2ccc(Cl)c(Cl)c2)CC1)c1ccco1	-1	0	61*	0	7	19
CCOc1ccc(N=C2SC(C(=O)Nc3ccc(C(=O)O)cc3)CC(=O)N2Cc2ccccc2)cc1 (centres undefined)	1	2	-3	0	.	.
Cc1ccc(OCCN)c(Br)c1	-1	1	3	0	.	.
CS(=O)(=O)c1ccc(-c2ccnc(Nc3ccc(-n4ccnn4)cc3)n2)cc1	11	1	14	0	.	.
O=C1CC(N2CCOCC2)C(=O)N1c1cc(C(F)(F)F)ccc1Cl (centres undefined)	1	-1	88*	0	-1	2
CCNC(=O)C(=O)NCC1OCCCN1S(=O)(=O)c1c(C)cc(C)cc1C (centres undefined)	7	0	4	0	.	.
CN(C)CCOCCOc1ccccc1-c1ccccc1	1	1	87*	0	41*	22	AlphaScreen DR=>6.5
CCC[C@@H]1NC(=O)[C@H]2CN(C(=O)NCc3ccccc3)CCN2C1=O	5	3	75*	0	71*	-4	AlphaScreen DR=>6.5
CC1CCN(Cc2csc(N)n2)CC1	5	4	53*	0	16	13

Screening data deposited in PubChem by The Scripps Research Institute Molecular Screening Center.
